Bioassay records as filed in PubChem.
This is a sample that favours compounds with a hit; in the whole collection about 10% have one here.
KB-V1 cytotox – KB-V1 MDR subline cytotoxicity. Potency, µM (titrated, usually from 46.1 µM), most hits filed as cytotoxic. 3.4% of 400,000 active. AID 1347076. KB-V1 MDR cells viability, CellTiter-Glo, 72 h; further: nearly all actives have a fitted effect of over 60% in size
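qHTS viability screen in drug-selected KB-V1 MDR cells: 72 h compound treatment at 37 degrees C, ATP luminescence end point.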
SW480 rereplic – DNA re-replication induction in SW480 cells; SW480 DNA re-replication, Hoechst DNA content imaging, 48 h; 1.8% of 340,000 active; Potency, µM (doses to about 46.1 µM), hits mostly activators; further: nearly all actives have a fitted effect of over 55% in size
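Hoechst fluorescence of nuclei (405 nm excitation, 500-530 nm emission) measured by plate-scanning imager after 48 hr compound exposure at 37 C; re-replication scored as increased number of nuclei with elevated intensity.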
MCF10A rerep – DNA re-replication induction in MCF 10a cells; AID 624296; 2.9% of 350,000 active; MCF 10A DNA re-replication, Hoechst nuclear intensity, 48 h; Potency, µM (doses to about 46.1 µM), hits mostly activators; further: nearly all actives have a fitted effect of over 50% in size
Gal4-VP16 FLuc – Gal4-VP16 reporter inhibition counter-screen; 3.5% of 310,000 active; Drosophila S2 Gal4-VP16 UAS-luciferase, luminescence, 20 h; Potency, µM (highest dose often 53.6 µM), hits mostly inhibitors; AID 2546;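 further: Gal4-VP16 expression switched on by copper sulfate through the metallothionein promoter; nearly all actives have a fitted effect of over 50% in size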
RORgamma inh – blocks mouse ROR gamma transcriptional activity; AID 2551; Drosophila S2 Gal4-RORgamma UAS-luciferase reporter, 20 h; Potency, µM (highest dose often 53.6 µM), actives largely listed as inhibitors; P51450; 5.4% of 310,000 active; further: nearly all actives have a fitted effect of over 60% in size
Target sequence (P51450 whole entry, looked up, the tested form may be a part): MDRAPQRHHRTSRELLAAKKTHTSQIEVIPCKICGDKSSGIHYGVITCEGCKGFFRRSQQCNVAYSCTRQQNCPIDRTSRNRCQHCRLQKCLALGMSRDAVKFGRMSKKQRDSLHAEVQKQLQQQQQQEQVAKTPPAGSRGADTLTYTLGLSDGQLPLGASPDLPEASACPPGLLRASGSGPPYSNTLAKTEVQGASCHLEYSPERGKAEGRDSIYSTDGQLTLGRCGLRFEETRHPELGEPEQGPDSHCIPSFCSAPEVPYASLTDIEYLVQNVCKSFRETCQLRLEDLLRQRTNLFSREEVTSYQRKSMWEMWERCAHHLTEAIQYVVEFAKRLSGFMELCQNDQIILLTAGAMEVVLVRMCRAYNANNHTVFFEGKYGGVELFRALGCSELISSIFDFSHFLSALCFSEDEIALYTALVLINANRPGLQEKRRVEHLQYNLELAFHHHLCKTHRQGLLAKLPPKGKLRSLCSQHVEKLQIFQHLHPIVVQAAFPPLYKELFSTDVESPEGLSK
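Compounds are pin-transferred onto Drosophila Schneider cells expressing a copper-inducible Gal4–ROR gamma transactivation domain fusion. After 1 hr, copper sulfate is added to 700 uM final; luciferase is read 20 hr later.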
KB-3-1 tox – kills parental KB-3-1 adenocarcinoma cells | KB-3-1 viability, CellTiter-Glo ATP luminescence, 72 h | Potency, µM (top dose mostly 46.1 µM), most hits filed as cytotoxic | 1.4% of 400,000 active; further: nearly all actives have a fitted effect of over 60% in size
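Screening of KB-3-1 cells (DMEM, 10% FBS, phenol-red free) ran from lowest to highest compound concentration; after 72 h at 37 °C viability was read luminescently and curves fitted.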
Large screens that a line does not name were inactive; ! = not active in a repeat. The call rests on the fitted dose curve; in most records, active means well fitted curve in the direction sought with a large enough effect; inconclusive means small, poorly fitted or top-dose-only effect, or another doubt; inactive means no such curve, though single readings can be large; an effect the other way counts as inactive or inconclusive.

O=C(Nc1ccc(Br)cc1F)c1cc2nc(-c3ccco3)cc(C(F)(F)Cl)n2n1	KB-V1 cytotox inconclusive (no result: SW480 rereplic, MCF10A rerep, Gal4-VP16 FLuc, RORgamma inh)
N#CC1c2ccccc2-c2ccccc2N1C(=O)c1ccccc1 (centres undefined)	KB-V1 cytotox 15µM, KB-3-1 tox inconclusive (no result: SW480 rereplic, MCF10A rerep, Gal4-VP16 FLuc, RORgamma inh)
Cn1cc(-c2coc3c(C(=O)NCc4cccc(Cl)c4)cccc23)cn1	none (no result: SW480 rereplic, MCF10A rerep, Gal4-VP16 FLuc, RORgamma inh)
CC1(C(=O)Nc2cccc(-n3cnnn3)c2)Cc2ccccc2C(=O)O1 (centres undefined)	KB-V1 cytotox 12µM (no result: Gal4-VP16 FLuc, RORgamma inh)
COc1ccc(OCC(=O)Nc2ccc3c(c2)nc(CCN2CCC(C)CC2)n3C)cc1	none
CCCCOC(=O)CSc1nc2c(cc1C#N)C(=O)CC(C)(C)C2	none
COCCCn1c(=N)c(C(=O)NCC2CCCO2)cc2c(=O)n3cccc(C)c3nc21 (centres undefined)	KB-V1 cytotox inconclusive, SW480 rereplic 6.5µM, MCF10A rerep 13µM, KB-3-1 tox inconclusive
Cc1ccsc1C(=O)NNC(=O)c1csc(N2CCOCC2)n1	none (no result: Gal4-VP16 FLuc, RORgamma inh)
Cc1ccc(C2C(=O)N(C3CCCC3)CC(=O)N2C2CCCCC2)cc1 (centres undefined)	KB-V1 cytotox 2.9µM
CCOC(=O)c1ccc(-c2ccc(/C=N/NC(=O)c3cncc(Br)c3)o2)cc1	Gal4-VP16 FLuc inconclusive, RORgamma inh inconclusive
c1ccc(CN2CN=C(Nc3nc4ccccc4s3)NC2)cc1	none
Nc1ccc2ccc(O)cc2c1	SW480 rereplic 18µM, MCF10A rerep 7.3µM (no result: Gal4-VP16 FLuc, RORgamma inh)
COc1ccc(NC(=O)[C@@H]2CC=C[C@@H]3CCN(Cc4ccc(Cl)c(Cl)c4)C(=O)[C@@H]32)cc1	KB-V1 cytotox 23.1µM!, SW480 rereplic inconclusive, KB-3-1 tox inconclusive (no result: Gal4-VP16 FLuc, RORgamma inh)
O=C(Nc1ccc2nc3n(c(=O)c2c1)CCCCC3)c1c(F)ccc([N+](=O)[O-])c1F	KB-V1 cytotox 16µM, SW480 rereplic 1.3µM, MCF10A rerep inconclusive, Gal4-VP16 FLuc 7.9µM, KB-3-1 tox 2.3µM
COc1ccc2c(c1)c1c(c(=O)n(-c3ccc(OC)c(OC)c3)c(=O)n1Cc1ccccc1F)n2C	none (no result: SW480 rereplic, MCF10A rerep, Gal4-VP16 FLuc, RORgamma inh)
CC(C)(C)C(=O)Nc1ccc(-c2nc3ccccc3c(=O)o2)cc1	Gal4-VP16 FLuc inconclusive, RORgamma inh inconclusive
CCc1c(C)sc2nc3c(C(=O)N4CCOCC4)cc(C(=O)c4cc(F)ccc4O)cn3c(=O)c12	MCF10A rerep inconclusive
Cc1nn(-c2ccccc2)c2sc(C(=O)NNC(=O)COc3cccc4ccccc34)cc12	KB-V1 cytotox 18µM, SW480 rereplic inconclusive, MCF10A rerep 23µM, Gal4-VP16 FLuc inconclusive, RORgamma inh 8.9µM, KB-3-1 tox inconclusive
CCCCc1ccc(NC(=O)C(C)CC)cc1 (centres undefined)	Gal4-VP16 FLuc 3.98µM, RORgamma inh 1.41µM
COc1cc(CN2CCc3ccccc3C2)ccc1O	KB-V1 cytotox 13µM, SW480 rereplic inconclusive, MCF10A rerep inconclusive, Gal4-VP16 FLuc 3.5µM, RORgamma inh 5.6µM, KB-3-1 tox 2.9µM
CCCNC(=O)Cn1c(=O)/c(=C/c2ccc(-c3ccc([N+](=O)[O-])cc3)o2)s/c1=C\C(=O)C(C)(C)C	SW480 rereplic 7.3µM, MCF10A rerep 18µM, KB-3-1 tox inconclusive (no result: Gal4-VP16 FLuc, RORgamma inh)
COc1cc(C(=O)N2CCN(c3ccccc3OC)CC2)c([N+](=O)[O-])cc1OC	KB-V1 cytotox inconclusive, SW480 rereplic inconclusive, KB-3-1 tox inconclusive
Cc1cc(O)c(-c2ccnc3cc(-c4ccccc4)nn23)cc1Cl	none (no result: SW480 rereplic, MCF10A rerep, Gal4-VP16 FLuc, RORgamma inh)
O=c1c2ccccc2oc2ccc(-c3ccoc3)cc12	KB-V1 cytotox inconclusive (no result: SW480 rereplic, MCF10A rerep, Gal4-VP16 FLuc, RORgamma inh)
CC(C)Oc1ccccc1NC(=O)CSc1nc2ccccc2c(=O)n1C	RORgamma inh inconclusive, KB-3-1 tox inconclusive
O=C(Nc1cccc(-c2nnc(-c3ccccc3)o2)c1)c1ccco1	KB-V1 cytotox 2.9µM
O=C(NC1CCCCC1)C(c1ccco1)N(Cc1cccs1)C(=O)Cn1nnc2ccccc21 (centres undefined)	KB-V1 cytotox 5.2µM
CCOC(=O)c1c(NC(=S)N2CCN(C)CC2)sc(C)c1-c1ccccc1	SW480 rereplic inconclusive, MCF10A rerep 26µM, Gal4-VP16 FLuc inconclusive
Cc1cccc(NC(=O)C(=O)NNC(=O)c2ccc(C(C)(C)C)cc2)c1	KB-V1 cytotox inconclusive, SW480 rereplic inconclusive, MCF10A rerep inconclusive, Gal4-VP16 FLuc 10µM, RORgamma inh inconclusive
O=C(c1cccn1-c1nnc(N2CCCCC2)s1)N1CCN(c2ccccc2)CC1	none (no result: SW480 rereplic, MCF10A rerep, Gal4-VP16 FLuc, RORgamma inh)
O=S(=O)(c1ccc(Cl)s1)N1CCN(c2ncccn2)CC1	MCF10A rerep 18µM
COc1cccc(/C=N\NC(=O)C2C(=O)NCC2c2ccccc2)c1O (centres undefined)	SW480 rereplic inconclusive, Gal4-VP16 FLuc inconclusive, RORgamma inh 8.9µM
O=C(/C=C/Nc1ccc(F)cc1Br)c1ccccc1	KB-V1 cytotox inconclusive, Gal4-VP16 FLuc 7.1µM, RORgamma inh 2.5µM
CCOc1ccc(NC(=O)Cn2c(=O)n(Cc3ccc(C(=O)NCc4ccc(C)cc4)cc3)c(=O)c3ccccc32)cc1	none (no result: SW480 rereplic, MCF10A rerep, Gal4-VP16 FLuc, RORgamma inh)
CC(C)CNC(=S)N1CCN(C(c2ccccc2)c2ccccc2)CC1	KB-V1 cytotox inconclusive, Gal4-VP16 FLuc inconclusive, RORgamma inh 13µM
OCCN1CCN(c2ncnc3c2ncn3[C@H]2CN(Cc3ccncc3)C[C@@H](CO)O2)CC1	KB-3-1 tox inconclusive (no result: SW480 rereplic, MCF10A rerep, Gal4-VP16 FLuc, RORgamma inh)
CCS(=O)(=O)NCc1ccc2[nH]c3c(c2c1)CCCC3	none (no result: KB-V1 cytotox, SW480 rereplic, MCF10A rerep, KB-3-1 tox)
CC(C1CC1)N(Cc1ccccc1)C(=S)Nc1ccccc1 (centres undefined)	Gal4-VP16 FLuc inconclusive, RORgamma inh 11µM
Cc1ccc(C#N)c(SCCN2CCCCC2)n1	none
CN(C)c1ccc(/C=C/c2cc(Cl)nc3ccccc23)cc1	KB-V1 cytotox 13µM, KB-3-1 tox inconclusive (no result: SW480 rereplic, MCF10A rerep, Gal4-VP16 FLuc, RORgamma inh)
O=C(Nc1ccc(S(=O)(=O)Nc2ncccn2)cc1)c1ccc(S(=O)(=O)N2CCCC2)cc1	RORgamma inh 13µM
CNC(=S)NNC(=O)c1ccccc1Br	KB-V1 cytotox inconclusive, Gal4-VP16 FLuc inconclusive, RORgamma inh 13µM
CSc1cccc(NC(=S)N(CCCN2CCCC2)Cc2cccn2Cc2ccc(Cl)cc2)c1	KB-V1 cytotox 18µM, SW480 rereplic inconclusive, MCF10A rerep 21µM, RORgamma inh 13µM
COc1ccccc1CNc1ccnc(-c2ccc(N(C)C)cc2)n1	Gal4-VP16 FLuc 14µM, RORgamma inh inconclusive (no result: KB-V1 cytotox, SW480 rereplic, MCF10A rerep, KB-3-1 tox)
Cc1sc2ncnc(NCc3ccccc3)c2c1C	KB-V1 cytotox inconclusive, Gal4-VP16 FLuc 17.8µM, KB-3-1 tox 23.1µM
C=CCn1c(Cc2ccccc2)n[nH]c1=S	Gal4-VP16 FLuc inconclusive, RORgamma inh 7.1µM
O=C(COC(=O)c1cccc2c1C(=O)c1ccccc1C2=O)NC1CCCCC1	KB-V1 cytotox 21µM, RORgamma inh inconclusive
